Data on five compounds can be found in PubChem BioAssay.

Active and inactive are the calls of the source.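 The calls were made as follows: active = inhibition of the reporter signal at or above 50%; inactive = inhibition below 50%.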

Broadly, the inhibition is the change of the read-out against control, counted positive when it falls.

This experiment is described as follows: inhibitors of poly I:C-induced TLR3 signaling, primary screen, cell-based, poly I:C stimulus, luciferase, 10K MLSCN set (AID 602277). The note with it: HEK293-TLR3 RL24 IRF3 luciferase reporter, at 10 µM, active compounds read high.
Regarding `CCCCn1c(O)c(C(CC)=Nc2cccc(C(=O)O)c2)c(=O)[nH]c1=O`, the inhibition was 9.91% (inactive).
In the case of `O=C(c1cccs1)C1CN2CCC1CC2` (stereo not given) it was 20.7% (inactive); in that of `COc1ccc(CCn2c(O)c(C=NCc3cccnc3)c(=O)[nH]c2=O)cc1OC`, 18.7% (inactive).
In the case of `O=C(C(Cc1ccccc1)NS(=O)(=O)c1ccc(F)cc1)N1CCC2(CC1)OCCO2` (stereo not given) it was 37.1% (inactive); in that of `O=C(NCc1ccccn1)c1ccccc1Cl`, 10.8% (inactive).
